Assay outcomes from PubChem BioAssay.
An excerpt weighted towards active compounds, which were near 2.4% of everything screened.
TMEM16A inh: inhibitors of mouse TMEM16A calcium-activated chloride channel; Q8BHY3; HEK293 TMEM16A/YFP iodide influx fluorescence, ionomycin; normalized B-score (activity score, 25-100; higher = stronger inhibition) at 10 µM; hit rate 1.2% among 310,000; AID 588511;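 active means ratio plate-corrected score three or more library SD toward inhibition, starting fluorescence score within five deviations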;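 further: score derived from kinetic fluorescence span divided by baseline fluorescence per well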
Target sequence (Q8BHY3 whole entry, looked up): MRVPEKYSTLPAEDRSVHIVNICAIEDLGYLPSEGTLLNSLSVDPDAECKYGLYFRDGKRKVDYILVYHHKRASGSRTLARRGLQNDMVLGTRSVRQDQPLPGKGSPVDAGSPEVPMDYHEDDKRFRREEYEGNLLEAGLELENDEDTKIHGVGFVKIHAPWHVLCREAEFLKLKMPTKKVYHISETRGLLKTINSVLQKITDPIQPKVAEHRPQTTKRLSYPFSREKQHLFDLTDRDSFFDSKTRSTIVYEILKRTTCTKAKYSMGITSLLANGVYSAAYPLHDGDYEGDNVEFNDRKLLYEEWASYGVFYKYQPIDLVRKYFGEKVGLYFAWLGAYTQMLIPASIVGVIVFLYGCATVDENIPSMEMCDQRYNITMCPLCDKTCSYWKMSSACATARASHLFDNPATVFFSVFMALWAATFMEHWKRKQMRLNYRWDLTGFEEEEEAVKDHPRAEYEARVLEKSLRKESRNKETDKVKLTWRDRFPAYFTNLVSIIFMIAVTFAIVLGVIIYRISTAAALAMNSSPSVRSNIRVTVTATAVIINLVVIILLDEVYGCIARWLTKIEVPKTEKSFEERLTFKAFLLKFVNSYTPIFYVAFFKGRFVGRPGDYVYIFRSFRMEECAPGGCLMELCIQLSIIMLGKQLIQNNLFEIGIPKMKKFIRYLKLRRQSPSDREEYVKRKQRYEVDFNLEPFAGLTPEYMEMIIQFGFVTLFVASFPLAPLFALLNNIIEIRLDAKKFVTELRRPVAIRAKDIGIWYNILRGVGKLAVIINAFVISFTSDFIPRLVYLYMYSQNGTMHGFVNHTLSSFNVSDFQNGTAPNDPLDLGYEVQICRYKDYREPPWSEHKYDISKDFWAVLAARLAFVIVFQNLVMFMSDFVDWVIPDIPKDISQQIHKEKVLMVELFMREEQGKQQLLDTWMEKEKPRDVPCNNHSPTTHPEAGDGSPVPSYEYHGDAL
CRFR2-BP ag: CRF-BP/CRF-R2 complex agonism; HEK293 CRF-R2/CRF-BP, calcium dye fluorescence (FLIPR); percent of saturating CRF peptide response; activation, % at 13.2 µM; hit rate 0.46% among 350,000; AID 588473;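 active means activation of at least 50%, plus an integration ratio under a set limit after plate pattern correction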;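 further: plate controls were neutral control wells without compound for no effect and CRF at EC100 for full effect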
RTF Ca sens inh: cardiac RTF calcium desensitization. IANBD-labeled cardiac RTF, Ca2+ fluorescence. inhibition, % at 7.15 µM. hit rate 0.12% among 340,000. AID 493244;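 active means inhibition above the mean inhibition of all tested compounds plus 3 SD, cut at about 17% in these data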;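 further: assay run at fixed EC70 calcium of 1.6 mM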
CRFBP-R2 block: CRF-BP/CRF-R2 complex antagonism. HEK293 CRF-R2/CRF-BP, CRF-induced calcium fluorescence. inhibition, % at 11.8 µM. hit rate 0.59% among 350,000. AID 588475;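 active means inhibition of the ligand-induced calcium signal above about 50% at the single tested concentration, limit read from the data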
ANO1 activ: activators or potentiators of mouse TMEM16A chloride channel. Q8BHY3. HEK293 TMEM16A/YFP-H148Q/I152L, iodide quench fluorescence; active compounds read low. B-score at 10 µM. hit rate 0.3% among 340,000. AID 623877;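 active means fluorescence-ratio B-score plate-corrected deviation score at least 3 library SD below zero, with starting fluorescence score within 5 deviations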;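 further: channel opened by trigger with iodide after compound preincubation; score built on the fluorescence ratio of max minus min over baseline; more negative score means more quench and so TMEM16A activation or potentiation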
RTF Ca sens act: cardiac RTF calcium sensitization | hit rate 0.24% among 340,000 | activation, % at 7.2 µM | IANBD-labeled TnC RTF fluorescence at EC20 calcium; 0% EC20 calcium, 100% full calcium;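 active means activation above the mean over all tested compounds plus 3 SD, cut at about 30% in these data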;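 further: rise in fluorescence read as greater calcium sensitivity of cardiac thin filaments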
* hit, by the source's call; i = inactive; . = no result given.

SMILES	TMEM16A inh	CRFR2-BP ag	RTF Ca sens inh	CRFBP-R2 block	ANO1 activ	RTF Ca sens act
C#CCOCCOCCOCCNc1nc(N2CCN(C(=O)[C@H](CCCCN)n3cc([C@@H](N)CO)nn3)CC2)nc(N2CCN(C(=O)[C@H](Cc3cc4ccccc4[nH]3)n3cc([C@@H](N)CC(C)C)nn3)CC2)n1	i	.	.	.	.	.
O=C1C(=Cc2ccc(Br)o2)C(=O)c2ccccc21	i	1	33*	15	i	-36
Cc1ccc(S(=O)(=O)N2CCN(c3ncnc4scc(-c5ccc(F)cc5)c34)CC2)cc1	i	-1	3	8	i	-11
CC(=O)c1cn(CC(=O)NCC2CCCO2)c2ccccc12 (configuration not stated)	i	1	3	10	-4.8*	-11
O=C(Nc1cccnc1)c1ccc(-c2ccc(Cl)cc2)o1	i	-1	-3	57*	i	3
Nc1c(C=C2C=CC(=O)C=C2)c(=O)nc2sc(CC(=O)N3CCOCC3)nn12	i	0	2	8	i	5
CCN(Cc1ccccc1)C(c1ccncc1)c1nnnn1C(C)(C)C (configuration not stated)	i	-1	2	22	i	4
O=C(N/N=C/c1cc(Br)cc(Br)c1O)c1cccc(S(=O)(=O)N2CCOCC2)c1	i	69*	-11	-54	i	2
C=CCNc1nc2ccccc2nc1NS(=O)(=O)c1ccc(Br)cc1	25*	0	-2	-6	.	-2
O=C(O)c1ccccc1C(=O)Nc1ccc(Oc2ccc3ccccc3c2)cc1	i	-2	5	-12	i	1
N#CC1(NC(=O)COC(=O)c2nccnc2N)CCCCC1	i	3	-3	-7	i	-3
Cc1ccc(N(C(=O)Cn2nnc(-c3ccccc3F)n2)C(C(=O)NC2CCCC2)c2ccncc2)cc1 (configuration not stated)	i	0	-9	51*	i	1
COc1ccc(OCC(O)CN2CCc3ccccc3C2)cc1 (configuration not stated)	i	0	-2	56*	i	-7
Cc1cnn(Cc2cccnc2)c1N	i	3	-4	-4	i	9
O=C(c1ccco1)N1CCN(C(=O)c2cn(-c3ccccc3)nc2-c2ccccc2)CC1	.	0	6	-1	i	3
CC1=NOC(=O)/C1=C\c1ccc(-c2cc(Cl)ccc2Cl)o1	i	116*	2	-79	-5.4*	-2
CC(C)c1ccc(N(C(=O)CNC(=O)c2ccco2)C(C(=O)NC2CCCC2)c2ccncc2)cc1 (configuration not stated)	i	1	15	-11	i	-9
COc1ccc(C(=Cc2cc(OC)c(OC)cc2[N+](=O)[O-])C(=O)O)cc1	.	-2	1	-5	i	4
O=C(O)Cc1cc(I)c(Oc2ccc(O)c(I)c2)c(I)c1	100*	.	.	.	.	.
CC1(C)Cc2c(sc3[nH]c(=O)n(CC(=O)NCC4CCCO4)c(=O)c23)CO1 (configuration not stated)	i	1	-6	84*	i	6
Nc1ccccc1Oc1c(F)c(F)c(Oc2ccccc2N)c(F)c1F	i	-3	-9	67*	i	-4
CCN(CC)c1ccc(C(=O)OCC(=O)Nc2ccc3[nH]c(=O)[nH]c3c2)cc1	i	1	-8	15	i	-4
Nc1nc(NCCN2CCOCC2)nc(NCc2ccccc2)c1[N+](=O)[O-]	i	0	3	-10	i	1
CCCC1(CCC)NC(=O)N(CC(=O)Nc2ccc(Cl)c(S(=O)(=O)N3CCOCC3)c2)C1=O	.	0	0	69*	i	-4
COc1cccc(C2C=C(c3ccc(Br)s3)Nc3ncnn32)c1OC (configuration not stated)	i	106*	-39	-89	i	37*
SMILES	TMEM16A inh	CRFR2-BP ag	RTF Ca sens inh	CRFBP-R2 block	ANO1 activ	RTF Ca sens act
COC(=O)C1=C(C)N(C)C(C)=C(C(=O)OC)C1c1ccc(F)c(Br)c1	i	-8	1	55*	i	-3
COCCCNC(=O)C1CC(=O)N(Cc2ccc(OC)cc2)C1 (configuration not stated)	i	-1	-8	2	i	-1
CCOC(=O)C(C)On1c(-c2ccc(Cl)cc2)nc2ccc([N+](=O)[O-])cc21 (configuration not stated)	100*	5	1	20	i	4
CSc1ccc(CCNC(=O)c2ccc(CS(=O)Cc3ccc(Cl)cc3)o2)cc1 (configuration not stated)	i	2	-1	80*	i	-1
CCOC(=O)C1CCN(c2ncnc3c2nnn3Cc2ccccc2Cl)CC1	i	-1	3	59*	i	-7
Cc1ccc(S(=O)(=O)C(C#N)c2nc3ccccc3nc2N2CC(C)OC(C)C2)cc1C (configuration not stated)	100*	1	-9	-7	i	3
Cc1ccc(Cl)cc1N1CCN(C2CCCCC2NS(=O)(=O)c2ccccc2)CC1 (configuration not stated)	i	5	-1	-24	-9.7*	-3
CN1CCN(C2=C(Cl)C(=O)C(c3cnc(N4CCCCC4)s3)=C(Cl)C2=O)CC1	100*	1	-10	-17	i	1
CCC(=O)OCC(=O)Nc1ncc(C(F)(F)F)cc1Cl	i	5	-21	-19	i	-6
CCOc1ccc(CN2CCN(CCCc3ccccc3)CC2CCO)cc1 (configuration not stated)	i	-1	1	-9	i	-7
O=C1N(Cc2cccc(Cl)c2)C[C@@H]2C[C@@H](c3c[nH]c4ccccc34)N3CCC[C@@]123	i	6	-28	-13	-4.6*	8
C/C=C(\C)C(=O)OC1CC(C)(C)C[C@H]2C3=CC[C@@H]4[C@@]5(C)CCC(O[C@@H]6O[C@@H](C(=O)O)[C@@H](O)C(O[C@@H]7OC[C@H](O)[C@@H](O)[C@@H]7O[C@@H]7OC(CO)C(O)[C@@H](O)[C@@H]7O)C6O[C@@H]6OC(CO)C(O)C(O)C6O)[C@@](C)(CO)[C@@H]5CC[C@]4(C)[C@]3(C)CC(O)[C@@]12CO (some centres not stated)	.	78*	0	-23	-32*	-2
Cc1[nH]c(=O)c(C#N)cc1-c1csc(-c2ccccc2)n1	i	-6	-5	51*	i	-4
Cc1ccc(CNC(=O)CSc2nc(=O)n3ccc(C)cc3n2)cc1	.	2	.	14	.	.
CC(=O)N1CCN(CC(=O)Nc2ccccc2Sc2ccc(Cl)cc2)CC1	i	-1	-14	-3	i	7
CCCCn1c(N)c(N(CC(C)C)C(=O)c2oc3c(Cl)cccc3c2C)c(=O)[nH]c1=O	i	-1	-11	1	i	-17
CCOC(=O)C1(CCOc2ccccc2)CCN(Cc2cccc(F)c2)CC1	i	1	0	3	i	-2
CCOC(=O)/C(=C/c1ccc(OC(=O)c2ccccc2)cc1)C(C)=O	i	20	-5	-65	i	7
COc1ccc(O)c(CN2CCC(n3nccc3NC(=O)c3ccccc3Cl)CC2)c1	i	2	-2	3	i	2
COc1cc2[nH]c(=O)n(CCCCCC(=O)NC3CCCC3)c(=O)c2cc1OC	i	2	6	67*	i	5
